NR2F2 inh = NR2F2 transcriptional activity inhibitors, primary screen, cell-based, luciferase reporter, HEK293T, luminescence; HEK293T NGFI-A luciferase reporter; inhibition, % at 8.6 µM; 0.7% of 370,000 active; AID 686940, 2013;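 active means inhibition above a per-plate cutoff, mean inhibition of test wells between control levels plus 3 SD, cut at about 38% in these data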;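 further: cells cotransfected with COUP-TFII expression vector driving the NGFI-A reporter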
Target sequence (P24468 whole entry, looked up): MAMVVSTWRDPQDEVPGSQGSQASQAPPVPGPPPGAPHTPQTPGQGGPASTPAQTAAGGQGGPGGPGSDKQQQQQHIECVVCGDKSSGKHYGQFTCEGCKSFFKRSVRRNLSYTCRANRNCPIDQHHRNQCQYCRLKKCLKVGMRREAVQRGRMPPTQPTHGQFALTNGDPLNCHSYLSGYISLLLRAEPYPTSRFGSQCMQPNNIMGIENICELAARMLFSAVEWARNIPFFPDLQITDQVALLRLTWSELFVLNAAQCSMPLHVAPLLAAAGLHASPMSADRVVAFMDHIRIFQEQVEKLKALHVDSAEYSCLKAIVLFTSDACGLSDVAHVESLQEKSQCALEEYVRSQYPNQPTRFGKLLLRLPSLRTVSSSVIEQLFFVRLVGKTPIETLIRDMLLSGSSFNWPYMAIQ
FXN GAA850 act = FXN promoter activators, primary screen, cell-based, luciferase luminescence, HEK293 lucGAA850; HEK293 lucGAA850 FXN promoter luciferase reporter, 24 h; percent of 10 µM SAHA response; activation, % at 6 µM; 0.56% of 360,000 active;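 active means activation above the average of all compounds screened plus 3 SD, cutoff fixed separately per campaign, cut at about 7.5% in these data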
Gli-Sufu antag = Gli-Sufu pathway antagonists, primary screen, luciferase luminescence, Sufu-KO-LIGHT cells, uHTS. Sufu-KO-LIGHT fibroblasts, Gli luciferase reporter luminescence. inhibition, % at 5 µM. 0.74% of 340,000 active. AID 588413, 2011;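 active means inhibition above about 55%, limit read from the data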
Cardio protect = cardioprotection against H2O2-induced cell death, primary screen, uHTS, H9c2 cells, ATPLite luminescence | protection from H2O2 cell death, % at 20 µM | H9c2 cardiomyocytes, H2O2 injury protection, 2 h | 0.63% of 360,000 active;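 active means compounds giving at least 50% protection of heart cells from peroxide-induced death in the single-dose screen, raw or plate-pattern-corrected value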
SMARCA2 act = SMARCA2 (BRM) function activators, primary screen, cell-based, luminescence, high throughput. AID 652017, 2013. 1% of 370,000 active. MG213 cells, MMTV-luciferase reporter, dexamethasone, overnight. activation, % at 9.1 µM; in the data active means activation above about 7.8%
GalR3 antag = GalR3 antagonists in HEK293 cells, primary screen, cell-based, fluorescence readout | inhibition, % at 3 µM | 0.44% of 360,000 active | HEK293 GalR3-CNG cAMP membrane potential fluorescence; galR3 body fused to GalR1 C-terminus | Galanin receptor type 3 (Homo sapiens), O60755;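 active means inhibition above the screen-wide average plus 3 SD, cut at about 13% in these data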;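 further: forskolin and galanin both at EC90 stimulate the cells; cAMP rise reported by CNG channel membrane potential dye signal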
Gal4-VP16 ctr = Gal4-VP16 luciferase reporter inhibitors, counter-screen for COUP-TFII antagonist project, cell-based, luminescence, HEK293; shares compounds with NR2F2 inh; inhibition, % at 8.5 µM; 25% of 2,500 active; in the data active means inhibition above about 13%
NR2F2 inh conf = NR2F2 transcriptional activity inhibitors, confirmation, cell-based, luciferase reporter, HEK293, triplicate; shares compounds with NR2F2 inh; HEK293 NGFI-A luciferase reporter, luminescence; inhibition, % at 8.5 µM; 45% of 2,500 active; AID 687008, 2013;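 active means mean inhibition over three repeats above a set limit taken from the earlier primary screen, cut at about 38% in these data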
Hits are given with their value; 0 = inactive; - = not tested or not shown. This is a sample that favours compounds with a hit; in the whole collection about 3.4% have one here.

SMILES	NR2F2 inh	FXN GAA850 act	Gli-Sufu antag	Cardio protect	SMARCA2 act	GalR3 antag	Gal4-VP16 ctr	NR2F2 inh conf
Cc1ccc(-n2[nH]c(=O)c(-c3ccccn3)c2C)cc1	44	0	0	0	0	0	0	0
COc1cccc(S(=O)(=O)Nc2ccc(C(=O)Nc3ccncc3)cc2)c1	0	0	0	0	0	0	-	-
Cc1ccc(CN2CCCCC(NC(=O)c3ccccc3C)C2=O)cc1 (centres undefined)	0	-	-	-	0	-	-	-
Cc1cccc(OCC(=O)Nc2ccncc2)c1C	39	0	0	0	0	0	0	0
O=C(Nc1ccc(N2CCCCCC2)cc1)c1cccc(S(=O)(=O)N2CCOCC2)c1	46	0	0	0	0	0	0	38
O=C(Cn1nc(C(=O)O)c2ccccc2c1=O)Nc1cc(C(F)(F)F)ccc1-n1cncn1	0	0	0	0	0	0	-	-
Cc1cccc(/C=C/c2onc(C)c2[N+](=O)[O-])n1	0	-	0	-	0	0	-	-
CCSc1nc2ccccc2n1C(=O)/C=C/c1ccc(OC)c(OC)c1	58	0	0	0	0	0	0	67
Nc1ccc2nc(CCCCc3nc4ccccc4[nH]3)[nH]c2c1	0	0	0	0	0	0	-	-
C=CCn1c(SCc2ccc(C(=O)Nc3nccs3)cc2)nnc1-c1ccc(C)c(Cl)c1	40	0	0	0	0	0	0	0
O=S(=O)(NCc1ccncc1)c1ccccc1	0	0	0	0	0	0	-	-
COc1ccc(CCNc2nc(C)nc3c2oc2ccccc23)cc1OC	40	0	0	0	0	0	0	0
CCOC(=O)[C@]12CCCC=C1N(CCC1=CCCCC1)C(=O)[C@H](CC(=O)NCC13CC4CC(CC(C4)C1)C3)C2	0	-	-	-	0	0	-	-
O=c1c2ccccc2nc(/C=C/c2cccnc2)n1CCc1ccccc1	44	0	0	0	0	0	0	0
Cc1c(C(=O)Nc2ccncc2)sc2nc(-c3ccccc3)cn12	52	0	0	0	0	-	0	0
O=C(CSc1nnc(-c2cccs2)o1)Nc1cccc2ccccc12	0	-	-	-	0	-	-	-
Cc1ccc(NC(=O)c2cc(C)n(-c3ccccc3)c2C)cc1	69.7	0	0	0	0	0	60.0	84.3
C=CCSc1nc2ccccc2n1C(=O)/C=C/c1cc(OC)c(OC)c(OC)c1	46	0	0	0	0	0	17	71
c1ccc(C2CCC(N3CCN(c4ccccc4)CC3)CC2)cc1 (centres undefined)	-	0	0	0	-	-	-	-
CC(=O)c1ccc(-c2cnc3c(NC=O)cc(-c4ccc(C(=O)N5CCOCC5)cc4)cn23)cc1	0	0	-	0	0	0	-	-
C=CCn1c(-c2cccs2)nc2ccccc21	0	0	0	0	0	0	-	-
COC(=O)N1C[C@H](OCc2ccc3c(c2)OCO3)[C@H]2C[C@@H]1c1ccccc1O2	0	-	-	-	0	0	-	-
COC1=CC(=O)c2c(ccc3ncnc(N)c23)C1=O	55	0	56	0	0	0	62	44
Cc1ccc(C)c(NC(=O)CN(C)C(=O)c2cccc(S(=O)(=O)N3CCN(Cc4ccccc4)CC3)c2)c1	45	0	0	0	0	0	0	0
O=C(Nc1ccccc1)c1nn(-c2ccccc2)c(=O)cc1C(F)(F)F	0	0	0	0	0	0	-	-
CCCCCn1nnnc1C1(C)CCCCC(=O)N1Cc1ccco1 (centres undefined)	0	-	-	-	0	-	-	-
NC(=Nc1nc(-c2ccccn2)cc2ccccc12)c1ccccn1	42	0	87	0	0	0	0	0
CC(COc1ccc(C#N)cc1)CN1CCC(C(O)(c2ccccc2)c2ccccc2)CC1 (centres undefined)	0	-	-	-	0	-	-	-
